± gives the standard deviation of the averaged measurements. The full ranking holds about 33,000 sequences; the median of “E-score (rank enrichment, -0.5 to 0.5)” is about -0.0043, and the highest 2% start at about 0.24. The entries come from a sample that favours the highest values as a whole.
tested on: 2Sp-muMax20 (muMax20 with two 2,6-bis(methyl)pyridine Cys staples); assay: PBM 8-mer E-score (E-score (rank enrichment, -0.5 to 0.5)); higher = stronger preferential binding
Protocol: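 Protein binding microarray (universal PBM chip covering all 10-mers in fixed probe flanks) with chemically synthesized human Max(13-93) bHLH-LZ analogs (not full-length Max) bearing noncanonical residues (hArg, Tha, Aib, Nle at 65) and aromatic Cys staples. Read-out per 8-mer (and its reverse complement): E-score (rank-based enrichment, -0.5 to 0.5) and Z-score of median probe intensity.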

Row | Sequence | PBM 8-mer E-score
1 | AATGATAG | 0.176 ± 0.039
2 | ACTTGAAG | 0.186 ± 0.027
3 | TGACCCCA | 0.108 ± 0.02
4 | CTAATTAG | -0.0106 ± 0.077
5 | AACGCTCG | 0.0415 ± 0.059
6 | AATTTGGG | 0.254 ± 0.017
7 | ACATGTGG | 0.364 ± 0.031
8 | CTGGCAAA | -0.0382 ± 0.063
9 | CACATAAC | 0.0249 ± 0.13
10 | AGCGTAAC | 0.041 ± 0.14
11 | TCGTCCCA | 0.114 ± 0.012
12 | GGACGCAA | 0.0641 ± 0.04
13 | ATCGGGAA | -0.0836 ± 0.067
14 | GAAGGAGA | 0.246 ± 0.023
15 | ACACATGA | 0.0699 ± 0.082
16 | AACATGAG | 0.0341 ± 0.0065
17 | TCACAAAA | 0.0933 ± 0.021
18 | AAAAAGCT | 0.282 ± 0.011
19 | CGAGGTTC | -0.105 ± 0.037
20 | AAATATAT | 0.3135 ± 0.00093
21 | AAGCTGAT | 0.294 ± 0.012
22 | CCGCATCG | -0.258 ± 0.046

Row | Sequence | PBM 8-mer E-score
23 | GGTGCGAA | 0.0856 ± 0.053
24 | CGTCCCAG | -0.132 ± 0.0026
25 | AGTGCAAG | 0.0261 ± 0.015
26 | ACTCACTG | 0.0171 ± 0.1
27 | AACATAGG | 0.0986 ± 0.084
28 | ACGCACAG | -0.104 ± 0.024
29 | ACATAGCA | 0.236 ± 0.05
30 | AATCATGT | 0.239 ± 0.04
31 | ATCTACTG | 0.0117 ± 0.033
32 | CGTCGGCA | -0.197 ± 0.056
33 | CACGCGGG | 0.187 ± 0.091
34 | GCGATGCC | -0.221 ± 0.0047
35 | GAGACAAC | 0.00299 ± 0.013
36 | CGGGATCA | -0.0799 ± 0.0016
37 | TGCGCGCA | 0.1734 ± 0.0016
38 | GCCTCCCA | -0.214 ± 0.05
39 | ATGTGTGC | -0.0334 ± 0.049
40 | ACTCCCCA | 0.282 ± 0.067
41 | AAGACAGG | -0.106 ± 0.025
42 | ATGGTATG | 0.0455 ± 0.0021
43 | ATGGGGCG | 0.25 ± 0.0057
44 | AGGTCTCC | -0.0447 ± 0.033

Row | Sequence | PBM 8-mer E-score
45 | CGCCTAGA | -0.246 ± 0.079
46 | TGCTGCAA | 0.0638 ± 0.096
47 | CGCATGCG | 0.286 ± 0.02
48 | TCACACAA | 0.238 ± 0.017
49 | TCTATAAA | 0.213 ± 0.036
50 | ATGATACC | 0.11 ± 0.016
51 | AAAGGGCT | -0.0325 ± 0.13
52 | CGCTGGAG | -0.172 ± 0.023
53 | ATTGTCTC | -0.126 ± 0.07
54 | GTTCTCTA | -0.185 ± 0.098
55 | GCATGCGC | 0.164 ± 0.06
56 | GCCCCACA | 0.223 ± 0.042
57 | GTCATATA | 0.207 ± 0.099
58 | CACACCCG | -0.15 ± 0.012
59 | CCAGCAGA | -0.0671 ± 0.018
60 | ACATGCAC | 0.0958 ± 0.01
61 | ATAACACA | 0.253 ± 0.075
62 | ATATATGG | 0.285 ± 0.018
63 | GGCGCGTA | 0.126 ± 0.013
64 | CCCCCCTA | -0.112 ± 0.073
65 | GAGCAGTA | 0.113 ± 0.0065
66 | AGATACCA | 0.171 ± 0.03

Row | Sequence | PBM 8-mer E-score
67 | ACCAAGGG | -0.132 ± 0.035
68 | TGACACCA | -0.0859 ± 0.034
69 | AAATGTGG | 0.138 ± 0.015
70 | ATTTGGGA | 0.173 ± 0.068
71 | ATTGTTTA | -0.0168 ± 0.043
72 | AAAATGCC | -0.0688 ± 0.037
73 | ATAACATG | 0.229 ± 0.027
74 | AATTCTAA | 0.133 ± 0.092
75 | AAAACATA | 0.0989 ± 0.11
76 | AACTTTAA | 0.0575 ± 0.063
77 | GTGTGAAA | 0.11 ± 0.0048
78 | ATTCGCCC | 0.0547 ± 0.0036
79 | GTATTGAA | 0.132 ± 0.089
80 | AATGAAGC | 0.0104 ± 0.028
81 | TTGCGCAA | 0.344 ± 0.0038
82 | CATCTATA | 0.288 ± 0.024
83 | AATAACAC | 0.134 ± 0.04
84 | ATCCAGGC | -0.01 ± 0.042
85 | AGGTTCTA | -0.106 ± 0.0063
86 | AACTATAG | 0.212 ± 0.074
